{"source": "the supplement of paper PMC9135407", "system": "primary human hepatic stellate cells (donor 1)", "assay": "scaled lipid accumulation score (0 = DMSO-like, 1 = nortriptyline-like); higher = stronger HSC inactivation (lipid re-accumulation), active = hit call of the paper", "conditions": "48 h", "key": {"[1]": {"conditions": "library stock concentration: 10 mM"}, "[2]": {"conditions": "library stock concentration: 1 mM"}, "[3]": {"conditions": "library stock concentration: 3.33 mM"}}, "note": "“And” between values parts separate entries of the source, which are not always exact repeats. Identical values can stand only once. Counter-ions that a name gives are not always drawn. Among all 5,800 compounds or so, about 620 (11%) showed activity. The sample holds actives, similar compounds and a random draw of the others, so the mix is not that of the screen. Unmarked numbers belong to inactive results.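 The calls were made as follows: active = score above a cut-off or among the top three wells of a plate; in these data no inactive exceeds 0.85.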"}
{"smiles": "Cc1c(C(=O)N(C)C2CCCCC2)sc2nc3ccc(N)cc3n12", "values": [{"measurement": "scaled lipid accumulation score", "setting": "[1]", "result": 0.01}]}
{"smiles": "O=C(Nc1ccc2[nH]nc(-c3ccncc3)c2c1)[C@@H]1CCN(CC(=O)N2CCN(c3ccc(-c4ncccn4)cc3)CC2)C1", "note": "[listing 1 of 2 here]", "values": [{"measurement": "scaled lipid accumulation score", "setting": "library stock concentration: 80 uM", "result": "≤ -0.001"}, {"measurement": "scaled lipid accumulation score", "setting": "library stock concentration: 400 uM", "result": "≤ -0.001"}, {"measurement": "scaled lipid accumulation score", "setting": "library stock concentration: 2 mM", "result": "≤ -0.001"}]}
{"smiles": "O=C(Nc1ccc2[nH]ncc2c1)C1CCC1", "note": "[Rhodblock 6]", "values": [{"measurement": "scaled lipid accumulation score", "setting": "[1]", "result": 0.092}]}
{"smiles": "O=C(Nc1ccc2[nH]nc(-c3ccncc3)c2c1)[C@@H]1CCN(CC(=O)N2CCN(c3ccc(-c4ncccn4)cc3)CC2)C1", "note": "[listing 2 of 2 here]", "values": [{"measurement": "scaled lipid accumulation score", "setting": "[1]", "result": "0.909 (active)"}]}
{"smiles": "O=C(OC[C@H]1O[C@@H](OC(=O)c2cc(O)c(O)c(OC(=O)c3cc(O)c(O)c(O)c3)c2)[C@H](OC(=O)c2cc(O)c(O)c(OC(=O)c3cc(O)c(O)c(O)c3)c2)[C@@H](OC(=O)c2cc(O)c(O)c(OC(=O)c3cc(O)c(O)c(O)c3)c2)[C@@H]1OC(=O)c1cc(O)c(O)c(OC(=O)c2cc(O)c(O)c(O)c2)c1)c1cc(O)c(O)c(OC(=O)c2cc(O)c(O)c(O)c2)c1", "note": "[Tannic acid]", "values": [{"measurement": "scaled lipid accumulation score", "setting": "[1]", "result": "≤ -0.027"}]}
{"smiles": "CCc1cc(Cl)c(OC)c(C(=O)NC[C@@H]2CCCN2CC)c1O.Cl", "note": "[Eticlopride hydrochloride]", "values": [{"measurement": "scaled lipid accumulation score", "setting": "[1]", "result": "0.978 (active)"}]}
{"smiles": "CCc1cc(Cl)c(OC)c(C(=O)NC[C@@H]2CCCN2CC)c1O", "values": [{"measurement": "scaled lipid accumulation score", "setting": "[1]", "result": 0.351}]}
{"smiles": "CCN1CCC[C@H]1CNC(=O)c1c(O)c(Cl)cc(Cl)c1OC", "note": "[Raclopride]", "values": [{"measurement": "scaled lipid accumulation score", "setting": "[1]", "result": "≤ 0 and ≤ -0.006"}]}
{"smiles": "CCN1CCC[C@H]1CNC(=O)c1c(O)c(Cl)cc(Cl)c1OC", "note": "[S(+)-Raclopride L-tartrate]", "values": [{"measurement": "scaled lipid accumulation score", "setting": "[1]", "result": "≤ 0"}]}
{"smiles": "CCCCC[C@H](O)/C=C/[C@@H]1[C@@H](C/C=C\\CCCC(=O)O)[C@@H](O)C[C@@H]1O", "note": "[11.beta.-Prostaglandin F2.alpha.]", "values": [{"measurement": "scaled lipid accumulation score", "setting": "[2]", "result": "≤ 0"}]}
{"smiles": "CCCCC[C@H](O)/C=C/[C@@H]1[C@@H](C/C=C\\CCCC(=O)O)[C@@H](O)C[C@@H]1O", "note": "[9a,11b-Prostaglandin F2]", "values": [{"measurement": "scaled lipid accumulation score", "setting": "[2]", "result": "≤ -0.021"}]}
{"smiles": "CCCCCCCCCCCCCCCCCCCCCCCCCCCCCCO", "note": "[n-Triacontanol]", "values": [{"measurement": "scaled lipid accumulation score", "setting": "[2]", "result": 0.026}]}
{"smiles": "O=C(O)Cc1ccccc1Nc1c(Cl)cccc1Cl", "values": [{"measurement": "scaled lipid accumulation score", "setting": "[1]", "result": "≤ 0"}]}
{"smiles": "COc1ccccc1CNCCCCCCNCCCCCCCCNCCCCCCNCc1ccccc1OC", "note": "[Methoctramine tetrahydrochloride]", "values": [{"measurement": "scaled lipid accumulation score", "setting": "[1]", "result": 0.621}]}
{"smiles": "Cl.Cl.Clc1ccccc1CNC[C@H]1CC[C@H](CNCc2ccccc2Cl)CC1", "values": [{"measurement": "scaled lipid accumulation score", "setting": "[1]", "result": "1.48 (active)"}]}
{"smiles": "O=C(O)Cc1ccccc1Nc1c(Cl)cccc1Cl", "note": "[Diclofenac Sodium]", "values": [{"measurement": "scaled lipid accumulation score", "setting": "[3]", "result": "≤ 0"}, {"measurement": "scaled lipid accumulation score", "setting": "[1]", "result": 0.007}]}
{"smiles": "O=C(O)Cc1ccccc1Nc1c(Cl)cccc1Cl", "note": "[Diclofenac sodium]", "values": [{"measurement": "scaled lipid accumulation score", "result": 0.036}, {"measurement": "scaled lipid accumulation score", "setting": "library stock concentration: 6.3 mM", "result": 0.003}, {"measurement": "scaled lipid accumulation score", "setting": "[1]", "result": "≤ -0.07 and ≤ 0"}]}
{"smiles": "O=C(O)Cc1ccccc1Nc1c(Cl)cccc1Cl", "note": "[Diclofenac Diethylamine]", "values": [{"measurement": "scaled lipid accumulation score", "setting": "[3]", "result": "≤ 0"}, {"measurement": "scaled lipid accumulation score", "setting": "[1]", "result": "≤ 0"}]}
{"smiles": "O=C(O)Cc1ccccc1Nc1c(Cl)cccc1Cl", "note": "[Diclofenac Potassium]", "values": [{"measurement": "scaled lipid accumulation score", "setting": "[3]", "result": "≤ 0"}, {"measurement": "scaled lipid accumulation score", "setting": "[1]", "result": "≤ 0"}]}
{"smiles": "O=C(O)Cc1ccccc1Nc1c(Cl)cccc1Cl", "note": "[Diclofenac (sodium salt)]", "values": [{"measurement": "scaled lipid accumulation score", "setting": "[2]", "result": "≤ 0"}]}
{"smiles": "Cc1ncc(CSSCc2cnc(C)c(O)c2CO)c(CO)c1O", "values": [{"measurement": "scaled lipid accumulation score", "setting": "[1]", "result": "≤ 0"}]}
{"smiles": "O=C1c2c(O)cc(CO)cc2C(OC2OC(CO)C(O)C(O)C2O)c2cccc(OC3OC(CO)C(O)C(O)C3O)c21", "note": "(configuration not stated) [CASANTHRANOL [cascaroside A shown]]", "values": [{"measurement": "scaled lipid accumulation score", "setting": "[1]", "result": "≤ 0"}]}
{"smiles": "CCCCCCCCCCCSCC(=O)O", "note": "[3-Thiatetradecanoic Acid]", "values": [{"measurement": "scaled lipid accumulation score", "setting": "[2]", "result": 0.006}]}
{"smiles": "Cn1cc(-c2[nH]c3cc(NC(=O)[C@H](N)C4CCCCC4)cc4c3c2C=NNC4=O)cn1", "values": [{"measurement": "scaled lipid accumulation score", "setting": "[3]", "result": "≤ 0"}, {"measurement": "scaled lipid accumulation score", "setting": "[1]", "result": 0.077}]}
{"smiles": "CN1c2cc3c(cc2N=C(c2ccc(C(=O)O)cc2)c2ccccc21)C(C)(C)CCC3(C)C", "values": [{"measurement": "scaled lipid accumulation score", "setting": "[1]", "result": 0.08}]}
{"smiles": "CNCCCC12CCC(c3ccccc31)c1ccccc12", "note": "[Maprotiline HCl]", "values": [{"measurement": "scaled lipid accumulation score", "setting": "[3]", "result": 0.678}]}
{"smiles": "CNCCCC12CCC(c3ccccc31)c1ccccc12", "note": "[Maprotilline HCl]", "values": [{"measurement": "scaled lipid accumulation score", "setting": "[1]", "result": "1.35 (active)"}]}
{"smiles": "CNCCC[C@]12CC[C@H](c3ccccc31)c1ccccc12", "note": "[Maprotiline HCl]", "values": [{"measurement": "scaled lipid accumulation score", "setting": "library stock concentration: 7.2 mM", "result": "1.22 (active)"}]}
{"smiles": "C=CCN1CCc2c(cc(O)c(O)c2Cl)C(c2ccccc2)C1", "note": "(configuration not stated)", "values": [{"measurement": "scaled lipid accumulation score", "setting": "[1]", "result": 0.02}]}
{"smiles": "NCCNC(=O)c1ccc(Cl)cn1", "note": "[Lazabemide hydrochloride]", "values": [{"measurement": "scaled lipid accumulation score", "setting": "[1]", "result": "≤ -0.001"}]}
{"smiles": "CCCCNC(=O)[C@@H]1Cc2ccccc2N1C(=O)[C@@H](N)CC", "note": "[Butabindide oxalate]", "values": [{"measurement": "scaled lipid accumulation score", "setting": "[1]", "result": 0.016}]}
{"smiles": "CCCCCCCCCCCC=CC(C)(C)C=CCCCC(=O)O", "note": "[7,7-Dimethyleicosadienoic acid]", "values": [{"measurement": "scaled lipid accumulation score", "setting": "[2]", "result": "≤ -0.02"}]}
{"smiles": "CN1CCN(C2=Nc3cc(Cl)ccc3Nc3ccccc32)CC1", "values": [{"measurement": "scaled lipid accumulation score", "setting": "[1]", "result": "0.854 (active)"}]}
{"smiles": "Clc1ccc2c(c1)N=C(N1CCNCC1)c1ccccc1N2", "note": "[N-Desmethylclozapine] [listing 1 of 2 here]", "values": [{"measurement": "scaled lipid accumulation score", "setting": "[1]", "result": "0.941 (active)"}]}
{"smiles": "CN1CCN(C2=Nc3cc(F)ccc3Cc3ccccc32)CC1", "note": "[Fluperlapine]", "values": [{"measurement": "scaled lipid accumulation score", "setting": "[1]", "result": 0.448}]}
{"smiles": "CN1CCN(C2=Nc3cc(Cl)ccc3Nc3ccccc32)CC1", "note": "[Clozapine] [listing 1 of 2 here]", "values": [{"measurement": "scaled lipid accumulation score", "setting": "[1]", "result": "0.977 (active)"}]}
{"smiles": "CN1CCN(C2=Nc3cc(Cl)ccc3Nc3ccccc32)CC1", "note": "[Clozapine] [listing 2 of 2 here]", "values": [{"measurement": "scaled lipid accumulation score", "result": "1 (active)"}]}
{"smiles": "Clc1ccc2c(c1)N=C(N1CCNCC1)c1ccccc1N2", "note": "[N-Desmethylclozapine] [listing 2 of 2 here]", "values": [{"measurement": "scaled lipid accumulation score", "setting": "[1]", "result": 0.668}]}
{"smiles": "CC(NC(=O)C(O)c1cc(F)cc(F)c1)C(=O)NC1C(=O)N(C)c2ccccc2-c2ccccc21", "note": "(configuration not stated)", "values": [{"measurement": "scaled lipid accumulation score", "setting": "[3]", "result": 0.011}, {"measurement": "scaled lipid accumulation score", "setting": "[1]", "result": 0.133}]}
{"smiles": "O=C(Nc1cccc2cccnc12)c1ccc(N2C(=O)C3C4C=CC(C4)C3C2=O)cc1", "note": "(stereo not drawn) [IWR-1-endo]", "values": [{"measurement": "scaled lipid accumulation score", "setting": "[3]", "result": "≤ 0"}, {"measurement": "scaled lipid accumulation score", "setting": "[1]", "result": "≤ -0.001"}]}
{"smiles": "CCCCC/C=C\\C/C=C\\C/C=C\\C/C=C\\CCCC(=O)OCc1ccsc1", "values": [{"measurement": "scaled lipid accumulation score", "setting": "[2]", "result": "≤ 0"}]}
{"smiles": "C[C@]12CC[C@@H]3c4cc(O)c(O)cc4CC[C@H]3[C@@H]1CC[C@@H]2O", "note": "[2-Hydroxyestradiol]", "values": [{"measurement": "scaled lipid accumulation score", "setting": "[2]", "result": "≤ 0"}]}
